ASM inhibitor = human S-ASM enzyme inhibition; hit rate 0.006% among 340,000; Potency, µM (top dose mostly 57.5 µM), for inactives: top-dose activity change, negative = inhibition, most hits filed as inhibitors; placental ASM, HMU-PC fluorogenic substrate, 60 min; AID 504937; note: potency is the fitted concentration of half-maximal effect
Target sequence (P17405 47-631 limits assumed): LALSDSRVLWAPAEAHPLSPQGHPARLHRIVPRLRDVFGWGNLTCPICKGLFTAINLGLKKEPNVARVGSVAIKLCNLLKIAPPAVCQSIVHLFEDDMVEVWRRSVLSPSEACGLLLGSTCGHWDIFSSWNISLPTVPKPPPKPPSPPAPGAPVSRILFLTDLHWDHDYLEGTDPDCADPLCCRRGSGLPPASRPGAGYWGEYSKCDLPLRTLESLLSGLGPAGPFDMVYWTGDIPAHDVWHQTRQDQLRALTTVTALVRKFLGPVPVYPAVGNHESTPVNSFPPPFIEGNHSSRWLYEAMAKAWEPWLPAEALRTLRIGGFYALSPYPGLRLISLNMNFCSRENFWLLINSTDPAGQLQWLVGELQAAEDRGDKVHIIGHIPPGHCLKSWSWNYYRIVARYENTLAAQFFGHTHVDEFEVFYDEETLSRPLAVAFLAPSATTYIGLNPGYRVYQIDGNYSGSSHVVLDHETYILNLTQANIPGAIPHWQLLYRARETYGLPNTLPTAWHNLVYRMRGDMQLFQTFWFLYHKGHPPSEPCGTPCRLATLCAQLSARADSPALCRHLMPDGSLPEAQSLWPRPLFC
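HMU-PC0 cleavage (9 uM final) by human placental ASM, 60 min at 37 °C following 10 min compound exposure at RT; stopped at pH 10, fluorescence Ex 386/Em 447 nm.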
SW480 rerep = induces DNA re-replication in SW480 colon adenocarcinoma cells; SW480 DNA re-replication, Hoechst DNA content imaging, 48 h; Potency, µM (titrated, usually from 46.1 µM), inactives show at the top dose re-replication activation, actives largely listed as activators; hit rate 1.8% among 340,000; AID 624297; note: potency is the fitted concentration of half-maximal effect; % of control where 0% means no effect; nearly all actives have a fitted effect of over 55% in size
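Readout is total intensity of Hoechst-stained nuclei, excited at 405 nm and collected at 500-530 nm. Compound treatment lasted 48 hr at 37 C in 5% CO2 before staining.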
MCF10A rerep = induces DNA re-replication in MCF 10a normal breast cells; MCF 10A DNA re-replication, Hoechst nuclear intensity, 48 h; Potency, µM (doses to about 46.1 µM), without a hit: at the top dose activity, positive = re-replication, most hits filed as activators; hit rate 2.9% among 350,000; AID 624296; note: potency is the fitted concentration of half-maximal effect; % of control where 0% means no effect; nearly all actives have a fitted effect of over 50% in size
Giardia kill = kills Giardia lamblia; activity change, % at 7.66 µM, hits read low; hit rate 0.15% among 340,000; Giardia lamblia trophozoite viability; AID 540267; in the data active = activity change below about -80%; inconclusive = between about -30% and that limit;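 note: parasites exposed to compound for two days anaerobically before the ATP read; % is set by controls: 0 for no effect and ±100 for the full control effect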
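Killing of trophozoites was scored by loss of ATP luminescence after a 48 hrs anaerobic exposure to compounds at 37 deg C, using 100 cells per well.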
KB-V1 cytotox = KB-V1 MDR subline cytotoxicity | KB-V1 MDR cells viability, CellTiter-Glo, 72 h | AID 1347076 | hit rate 3.4% among 400,000 | Potency, µM (doses to about 46.1 µM), actives largely listed as cytotoxic; note: potency is the fitted concentration of half-maximal effect; % is set by controls: 0 for no effect and ±100 for the full control effect; nearly all actives have a fitted effect of over 60% in size
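KB-V1 cells (P-gp-expressing MDR subline of KB-3-1) in phenol-red-free DMEM with 10% FBS were exposed to library compounds over a concentration series for 72 h at 37 degrees C. Viability read by CellTiter-Glo luminescence; concentration-effect curves fitted after normalization.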
KB-3-1 tox = kills parental KB-3-1 adenocarcinoma cells; KB-3-1 viability, CellTiter-Glo ATP luminescence, 72 h; Potency, µM (doses to about 46.1 µM), most hits filed as cytotoxic; hit rate 1.4% among 400,000; AID 1347075; note: potency is the fitted concentration of half-maximal effect; % is set by controls: 0 for no effect and ±100 for the full control effect; nearly all actives have a fitted effect of over 60% in size
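Cytotoxicity in the drug-sensitive parental line KB-3-1 was scored as loss of CellTiter-Glo luminescence following 72 h incubation with compound. Values come from curve fitting of normalized concentration-response data.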
Starred values were filed as active, the others as inactive; i = inactive; ? = inconclusive; . = no result shown; [ ] = dose if it differs, or a comment. A selection: hits, their analogues and other compounds. The true share with any hit is near 6.9%. Unless noted, calls come from the whole dose curve; as a rule, active = well fitted curve in the direction sought with a large enough effect; inconclusive = small, poorly fitted or top-dose-only effect, or another doubt; inactive = no such curve, though single readings can be large; an effect the other way counts as inactive or inconclusive.

SMILES | ASM inhibitor | SW480 rerep | MCF10A rerep | Giardia kill | KB-V1 cytotox | KB-3-1 tox
Cc1ccc(OCCCCn2cnc3ccccc32)cc1 | -2% | -13% | 8% | 12 | i | i
CC(Oc1ccc(F)cc1)C(=O)Nc1ccccc1C(=O)N1CCCCC1 (centres undefined) | 4% | -2% | 8% | -22 | i | i
COc1ccc2nc(NC(=S)N(C)C)sc2c1 | 0% | -9% | 11% | -18 | 3.3µM* | 21µM*
COc1ccc(CN2C[C@H]3CCCN3c3cc(Br)ccc3S2(=O)=O)cc1 | -6% | 1.6µM* | 1.2µM* | -27 | ? | 1.8µM*
COc1ccc(NC(=O)C2CCCN(c3nccc(C)n3)C2)cc1 (centres undefined) | -1% | -19% | 15% | -16 | i | i
CCC(=O)N1c2ccc(S(=O)(=O)CCC(=O)N3CCN(c4ccc(F)cc4)CC3)cc2CC1C (centres undefined) | . | . | . | . | i | i
COCCNC(=O)C1CCCN(C(=O)c2cc(-c3cccs3)oc2C)CC1 (centres undefined) | . | . | . | . | i | i
CC(C)OCCCN1C(=O)c2[nH]nc(-c3ccccc3O)c2C1c1cccc(OCc2ccccc2)c1 (centres undefined) | . | . | . | . | ? | i
C/C(=N\NC(=O)c1c(C)nc2ccccn12)c1cccc([N+](=O)[O-])c1 | 2% | -15% | -5% | 8 | ? | i
COc1ccc(NC(=O)CN2C(=O)CC(c3ccco3)Sc3ccccc32)cc1OC (centres undefined) | . | . | . | . | 18µM* | i
O=C1/C(=C/c2ccc([N+](=O)[O-])cc2)Oc2cc(O)ccc21 | -5% | 7% | 23% | -4 | i | i
C/C(=N\NC(=O)c1ccccc1)c1ccc(N2CCOCC2)cc1 | 2% | -2% | 0% | -13 | i | i
CCSc1ccc2c(c1)N(CCCN1CCN(C)CC1)c1ccccc1S2 | -14% | -10% | ? | -5 | i | i
CCc1cc2c(NCc3ccco3)ncnc2s1 | 3% | 6% | 2% | 16 | 21µM* | 12µM*
C=C1NN(C)C(=O)N1c1ccc(OC)cc1 | . | . | . | . | i | i
COC(=O)/C(=C/c1ccccc1)NC(=O)c1ccco1 | 4% | -2% | 10% | 12 | i | i
O=C(c1ccccn1)N1N=C2/C(=C/c3ccccc3)CCCC2C1c1ccccc1 (centres undefined) | -1% | ? | 0% | -28 | i | i
CCOc1ccc(NC(=O)c2sc3nc(N4CCOCC4)c4c(c3c2N)CC(C)(C)OC4)cc1 | 0% | 7% | 9% | 6 | i | 7.3µM*
CC(C)(C)C1CCc2onc(C(=O)Nc3cnn(Cc4ccc(F)cc4)c3)c2C1 (centres undefined) | -1% | ? | ? | -1 | 2.6µM* | i
CN(C)c1ccc(C=c2c3cc([N+](=O)[O-])ccc3n3c2cc(-c2ccccc2)[n+]3C)cc1 | ? | 7% | ? | -11 | i | 5.2µM*
CCCOc1ccc(C2C(=O)N(C3CCCCCC3)CC(=O)N2Cc2ccco2)cc1OC (centres undefined) | -4% | 8% | 9% | -4 | 1.3µM* | i
CCCN1C(=O)/C(=C/c2nc3ccccc3c(=O)[nH]2)c2ccccc21 | -22% | 0% | -2% | 5 | i | i
Cc1ccc(C(=O)Nc2ccc(C)c(S(=O)(=O)Nc3ccccc3Cl)c2)s1 | -15% | 16% | ? | 19 | ? | 23µM*
COc1ccc2cc(CN(CC3CCCO3)S(=O)(=O)c3ccccc3)c(=O)[nH]c2c1 (centres undefined) | -2% | 3% | 0% | -13 | 21µM* | i
O=C(CN1c2ccc(Br)cc2-c2ccccc2S1(=O)=O)N1CCCCC1 | . | . | . | . | i | i
SMILES | ASM inhibitor | SW480 rerep | MCF10A rerep | Giardia kill | KB-V1 cytotox | KB-3-1 tox
O=C(CSc1nc(=O)n2cc(Cl)ccc2n1)Nc1cccc2ccccc12 | -5% | 24% | 0% | -12 | 26µM* | ?
CN(C)c1nc(N/N=C/c2c[nH]c3ccccc23)nc(N2CCOCC2)n1 | 2% | 15µM* | 19% | 72 | i | i
Cc1c(C(=O)NCc2ccccc2Cl)sc2ncnc(N(C)C3CCCCC3)c12 | . | . | . | . | ? | 21µM*
O=C(O)c1cccc(Nc2c3ccccc3nc3ccccc23)c1 | i | 20% | 17% | -3 | i | i
Cc1ccc2ccc[n+](Cc3ccccc3)c2c1 | -1% | 11% | 4% | 19 | i | 5.2µM*
COc1ccc(C(C)=O)cc1CSc1nnnn1-c1ccc(O)cc1 | -1% | -16% | 4% | 8 | ? | i
COc1ccc(C(NC(=O)C(C)C)c2c(O)ccc3ccccc23)cc1 (centres undefined) | 61% | ? | 18µM* | 10 | i | ?
CN(Cc1ccccc1)C(=O)c1[nH]cnc1C(=O)Nc1ccc(Br)cc1F | . | . | . | . | ? | 16µM*
CNC[C@@H](CC1CCCCC1)NC[C@H](CC(C)C)NCCc1cccc(C(F)(F)F)c1 | 0% | ? | 7.3µM* | ? | ? | ?
CC1Cc2ccccc2N1C(=O)c1cc2sccc2n1Cc1ccc(F)cc1 (centres undefined) | -11% | ? | ? | 5 | 21µM* | ?
COc1ccc(C(=O)O/N=C/c2c(C(F)(F)F)nn(C)c2SCc2ccccc2Cl)cc1 | -6% | ? | ? | -8 | ? | 7.3µM*
CCOC(=O)NCc1ccc(S(=O)(=O)Nc2ccccc2C)cc1 | 0% | 1% | 1% | 6 | 23µM* | i
COc1ncnc2sc(-c3ccccc3)cc12 | -1% | 2% | -1% | 14 | ? | i
COc1ccccc1C1CC(c2ccco2)=NN1c1ccccc1 (centres undefined) | i | ? | ? | 8 | i | i
CN(C)c1ccc(CC(=O)N2CCCC(c3cc(C(=O)Nc4ccc(F)c(Cl)c4)no3)C2)cc1 (centres undefined) | . | . | . | . | 21µM* | ?
Cc1nnc(SCc2ccccc2Cl)c2cc3occc3n12 | . | . | . | . | i | i
COc1ccc(C2(c3ccc(OC)cc3)NC(=O)N(CC(=O)Nc3cc(C)ccc3OC)C2=O)cc1 | -15% | -2% | 4% | -11 | i | i
O=S1(=O)N=C(OCc2ccccc2)c2ccccc21 | . | . | . | . | i | i
CCN1C(=O)[C@@H]2[C@@H](c3ccc(SC4CCCCC4)c(OC)c3)N3CCC[C@@]3(C(=O)OC)[C@@H]2C1=O | -2% | 16% | -2% | 11 | i | i
CC(NC(=O)Nc1cccc([N+](=O)[O-])c1)(C(F)(F)F)C(F)(F)F | -2% | 3% | 12% | -16 | ? | 18µM*
